Rows were chosen to be rich in hits. Some 4.2% of all compounds tested hit in one or more screens of this group.
GDH-TPI counter – GDH-TPI coupling enzyme inhibitors, primary screen, artefact control for M. tuberculosis FBA inhibitor project, biochemical, absorbance, full deck | GDH-TPI coupled enzyme counterscreen, NADH absorbance | inhibition, % at 4.8 µM | 360,000 tested, 1.2% active
RecA intein inh – Mtb RecA intein splicing inhibitors, primary screen, biochemical, fluorescence, HTS; Protein RecA (Mycobacterium tuberculosis (strain ATCC 25618 / H37Rv)), P9WHJ3; 290,000 tested, 0.75% active; inhibition, % (no concentration beside the values); cell-free RecA intein splicing; AID 2221, 2009; in the data active = inhibition above about 30%
Mtb FBA inh – Mtb FBA enzyme inhibitors, primary screen, biochemical, fluorescence, strain H37Rv; AID 588726, 2011; Fructose-bisphosphate aldolase (Mycobacterium tuberculosis (strain ATCC 25618 / H37Rv)), …; purified M. tuberculosis FBA, fluorescence read-out; inhibition, % at 1 µM; 360,000 tested, 2.3% active; in the data active = inhibition above about 27%
Target sequence (P9WQA3 whole entry, looked up): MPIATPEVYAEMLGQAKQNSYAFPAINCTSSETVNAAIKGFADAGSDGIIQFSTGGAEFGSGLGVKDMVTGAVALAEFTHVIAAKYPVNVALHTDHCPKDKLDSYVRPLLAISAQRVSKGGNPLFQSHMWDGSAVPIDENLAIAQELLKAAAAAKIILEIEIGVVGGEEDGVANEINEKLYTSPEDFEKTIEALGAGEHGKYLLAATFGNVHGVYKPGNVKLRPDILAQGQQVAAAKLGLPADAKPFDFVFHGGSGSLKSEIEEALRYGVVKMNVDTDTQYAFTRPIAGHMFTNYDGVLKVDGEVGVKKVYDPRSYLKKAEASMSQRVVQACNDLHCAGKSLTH
CCHFV vOTU inh – CCHFV vOTU protease inhibitors, primary screen, biochemical, Pep-AMC substrate, fluorescence | AID 651958, 2012 | 370,000 tested, 0.55% active | inhibition, % at 11.5 µM
Hits are given with their value; n = inactive; x = no result shown; + = active, no number. Cut-off read from the data, not from the text of the source, unless noted: active = inhibition above about 30%; inactive = the rest.

SMILES	GDH-TPI counter	RecA intein inh	Mtb FBA inh	CCHFV vOTU inh
COc1ccc(C2/C(=C(/O)c3ccc(C)cc3)C(=O)C(=O)N2C)cc1 (centres undefined)	32	n	n	n
CCCCCNC(=O)C(C1CC1)n1c(=O)c(-c2ccco2)nc2ccccc21 (centres undefined)	x	x	x	n
CCC(=O)OCOc1ccc(/C=C2/CCC(CN(C)C)C2=O)cc1 (centres undefined)	31.9	x	n	n
O=C(CCC(=O)N(CC(=O)NC1CCCC1)c1ccccc1F)Nc1nccs1	n	n	n	n
Clc1ccc(CN2CCN(c3ncc(Cc4ccccc4)cn3)CC2)c(Cl)c1	x	x	x	n
CCc1ccc(CN(C)C(=O)c2cc(COc3cncc(Cl)c3)on2)cc1	n	x	n	n
Cc1c(C2(O)CCCCC2)[nH]c2cnccc12	n	x	127.2	n
COc1ccc(/C=C/C(=O)N(c2ccccn2)C2CCCCC2)cc1OC	82.8	n	n	n
Cc1cc(NC(=O)CC(C)C)c(=O)n(Cc2ccccc2F)c1	n	n	n	n
CCCCOCCCn1c(N)c(C(=O)OC(C)COC)c2nc3ccccc3nc21 (centres undefined)	n	n	120.5	n
CCN(CC)c1ccc(/C=N/NC(=O)c2ccoc2C)c(O)c1	37	n	n	n
CN(C)S(=O)(=O)c1cccc(NC(=O)COc2ccccc2C(=O)NCc2ccccc2)c1	n	x	n	n
C=CCN1C(=O)C(CC(=O)O)SC1=Nc1ccc(N=Nc2ccccc2)cc1 (centres undefined)	63.3	n	n	n
O=C1c2ccccc2C(=O)c2cc(N3CCCCC3)ccc21	n	x	n	n
CCOC(=O)C1CCN(S(=O)(=O)c2c(Cl)ccc3nonc23)CC1	n	41	n	n
COc1ccccc1C(C(=O)NC1CCCCC1)N(C(=O)c1csnn1)C1CC1 (centres undefined)	n	n	n	n
COC(=O)Cc1cc(=O)oc2cc(O)ccc12	n	n	+	n
CC(=O)Oc1ccc2oc(C)c(C(=O)N3CCOCC3)c2c1	n	n	n	n
Cc1c(CC(=O)NCCCCCC(=O)O)c(=O)oc2cc3c(cc12)CCC(C)(C)O3	n	n	187	n
CC(=O)Oc1ccc2c(C)cc(=O)oc2c1	n	n	+	n
O=C(Nc1ccccc1)c1cc(C2CCCN(C(=O)c3cccs3)C2)on1 (centres undefined)	n	x	n	n
CCn1cc(/C=C(\NC(=O)c2ccccc2Cl)C(=O)N2CCOCC2)c2ccccc21	n	n	n	n
CCCCC(CC)Cn1c2nc3ccccc3nc2c2c(=N)oc(C)nc21 (centres undefined)	x	n	x	x
COc1ccc(/C=N/Nc2ncnc3scc(-c4ccccc4)c23)cc1OC	48	n	n	n
COc1ccc(Nc2ccnc3ccccc23)cc1	31.9	n	n	n
SMILES	GDH-TPI counter	RecA intein inh	Mtb FBA inh	CCHFV vOTU inh
Cc1ccc2nc(-c3ccc(NC(=O)COC(=O)c4ccc([N+](=O)[O-])o4)cc3)sc2c1	n	n	n	n
Cc1ccc(NC(=O)N2CCCC2C(=O)Nc2ccc3c(c2)OCCO3)cc1 (centres undefined)	n	n	n	n
O=C(CCN1C(=O)CC1c1ccco1)N1CCOCC1 (centres undefined)	x	x	n	x
COc1ccccc1C(=O)NC(=O)COC(=O)c1nccnc1N	n	x	144.3	n
Cc1ccccc1-c1cc(C(=O)NCc2ccc3c(c2)OCO3)n(CC2CC(c3cccnc3)=NO2)n1 (centres undefined)	n	x	n	n
CNc1cncc(-c2cccnc2)n1	n	x	+	n
CCOC(=O)N1CCN(C2=C(NS(=O)(=O)c3ccc(Br)cc3)C(=O)c3ccccc3C2=O)CC1	n	x	n	n
N#Cc1sc2nc(-c3ccccc3)cc(-c3ccco3)c2c1N	n	n	n	58.9
COc1cccc(NC(=O)C(=O)c2cn(CC(=O)N3CCCC3)c3ccccc23)c1	31.0	n	n	n
COC(=O)[C@H](Cc1ccccc1)N(Cc1cn(Cc2ccccc2)nn1)S(=O)(=O)c1ccccc1Br	x	x	x	n
COC(=O)[C@]12C[C@H](CC(=O)NCCc3ccccc3OC)C(=O)N(Cc3cccc4ccccc34)C1=C[C@H](C(C)(C)C)O[C@@H]2C	x	x	x	n
C[C@@H]1CN([C@@H](C)CO)S(=O)(=O)c2ccc(C#CC(C)(C)O)cc2O[C@H]1CN(C)C(=O)C1CCCCC1	n	x	n	n
CCCc1cc(=O)oc2cc(Oc3ncccn3)ccc12	n	n	n	n
C=CCOc1ccc(C2C3=C(CCCC3=O)N(CC(=O)O)C3=C2C(=O)CCC3)cc1OCC	n	n	n	n
Cn1c(SC/C=C/c2ccccc2)nnc1-c1cccnc1	x	x	x	n
CCNC(=S)N(CCCN(CC)CC)Cc1cc2cc3c(cc2[nH]c1=O)OCO3	n	n	n	n
O=C(c1cccc(NS(=O)(=O)c2cccc([N+](=O)[O-])c2)c1)N1CCOCC1	n	n	156.4	n
NS(=O)(=O)c1ccc(N2N=C(c3ccccc3)CC2c2cccc(Cl)c2)cc1 (centres undefined)	n	x	178.0	n
CCOc1ccc(/C=N/n2nnnc2N)cc1OCC	31.1	n	n	n
O=C(Nc1cc(S(=O)(=O)N2CCCCC2)ccc1N1CCCCC1)C1CC1	n	n	n	n
CCOC(=O)c1sc2nc(N3CCOCC3)c3c(c2c1N)CCC3	n	n	124.9	n
Cc1ccc2nc(C)c(C(=O)N/N=C/c3ccc(N4CCOCC4)cc3)cc2c1	41.2	n	n	n
CC(=O)c1sc2nc(-c3cccs3)cc(C(F)(F)F)c2c1N	n	n	+	n
O=c1[nH]c2ccccc2nc1Cc1ccc(Cl)cc1	n	n	n	n
O=C(N/N=C/c1ccc(N2CCOCC2)cc1)c1ccccn1	67.1	n	n	n
COc1ccc(/C=N/N(C)c2cc(=O)n(C)c(=O)[nH]2)cc1OC	46	n	n	n
